# In the library only some 5.7% were active in any assay of this set; here they are far more common.
# TGFb inhibitor: qHTS for Inhibitors of TGF-b; 410,000 compounds, 1.2% hits; HepG2 CAGA-GFP TGF-b/SMAD3 reporter, GFP fluorescence, 18 h; TGF-beta stimulated, 500 pg/mL final; Potency, µM (titrated, usually from 46.1 µM), inactives show at the top dose activity, negative = inhibition, actives largely listed as inhibitors; AID 588855, 2011; also: potency is read from the fitted curve at half-maximal effect; % is scaled to controls: 0 for no effect and ±100 for the full control effect; nearly all actives have a fitted effect of over 65% in size
#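 TGF-beta reporter screen: HEPG2 CAGA-GFP, 1% FBS, 500 pg/mL TGF-beta final, 18 h; per-cell GFP summed per well; curves fitted and categorized by class.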
# ATXN viability: Viability Counterscreen for Primary qHTS for Inhibitors of ATXN expression | 400,000 compounds, 0.49% hits | AID 651635, 2014 | Potency, µM (titrated, usually from 56.7 µM), most hits filed as cytotoxic | S2 cells (HEK-293 line with an ATXN2-luciferase reporter) viability, CellTiter-Fluor protease fluorescence, 24 h; also: potency is read from the fitted curve at half-maximal effect; nearly all actives have a fitted effect of over 40% in size
# IL1B secr inh: qHTS for Inhibitors of Inflammasome Signaling: IL-1-beta AlphaLISA Primary Screen; 360,000 compounds, 4.7% hits; THP-1 LPS/ATP IL-1B secretion, AlphaLISA, 16 h; hits give low values; activity change, % at 57.5 µM; AID 743279, 2014; in the data active = activity change below about -50%; inconclusive = mostly about -30% to -49%; also: % is scaled to controls: 0 for no effect and ±100 for the full control effect
#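 Secreted IL-1B measured by AlphaLISA bead assay after 16 h compound exposure of THP-1 cells; compounds (final up to 57.5 uM) added 1 h before LPS (250 ng/mL) and ATP (1.25 mM) stimulation; lower signal means less secretion.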
# ATXN2 expr inh: Primary qHTS for Inhibitors of ATXN expression. HEK-293 ATXN2-luciferase reporter, luminescence, 24 h. Potency, µM (top dose mostly 57 µM), for inactives: at the top dose activity change, negative = inhibition, hits mostly inhibitors. 360,000 compounds, 0.72% hits. AID 1745845, 2022; also: potency is read from the fitted curve at half-maximal effect; % is scaled to controls: 0 for no effect and ±100 for the full control effect; nearly all actives have a fitted effect of over 55% in size
#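 qHTS (up to 57 uM final) was run with 24 h compound exposure of reporter cells at 37 °C. Each well was multiplexed: SteadyGlo luminescence measured ATXN2-luciferase expression after a fluorogenic Gly-Phe-AFC viability readout (25 uM final).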
# HepG2 tox: qHTS for Inhibitors of TGF-b: Cytotox Counterscreen; Potency, µM (series often up to 46.1 µM), inactives show at the top dose activity change, negative = cytotoxicity, hits mostly cytotoxic; 410,000 compounds, 0.76% hits; HepG2 CAGA-GFP viability, ATP luminescence, 18 h; AID 588856, 2011; also: potency is read from the fitted curve at half-maximal effect
#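 CellTiter-Glo luminescence gave cytotoxicity after 18 hours at 37 degrees C. The cells were HepG2 CAGA-GFP in 1% FBS DMEM, stimulated with 500 pg/mL TGF-beta after compound addition. %Activity was normalised to no-cell wells (complete cell-killing) and DMSO (no toxicity), and curves were fitted and classified.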
# An asterisk follows results filed as active; i = inactive; u = inconclusive; x = no result given. Unless noted, calls follow the shape of the dose curve; as a rule, active = well fitted curve in the direction sought with a large enough effect; inconclusive = small, poorly fitted or top-dose-only effect, or another doubt; inactive = no such curve, though single readings can be large; an effect the other way counts as inactive or inconclusive.
SMILES,TGFb inhibitor,ATXN viability,IL1B secr inh,ATXN2 expr inh,HepG2 tox
Cc1ccc(-c2cc(C(F)(F)F)nc(SCC(=O)c3cccc([N+](=O)[O-])c3)n2)cc1,-0.5%,i,-53.3*,-7.1%,-17.8%
Cc1ccc(NC(=O)/C(Cl)=C\c2ccccc2)cc1,-2.8%,i,-17.2,91.9%,-29.4%
O=C(NCC1COc2ccccc2O1)c1cccs1 (centres undefined),-12.4%,i,-11.5,40.3%,-14.3%
N#C/C(=C\c1cccc(O)c1)C(=O)N1CCCCC1,12.8%,i,-73.4*,14.5%,-14.7%
Clc1nc(Nc2ccc(N3CCOCC3)cc2)c2ccccc2n1,-0.7%,i,-64.2*,-26.7%,6.4%
Cc1cc(Cl)cc(C)c1OCCCCCn1ccnc1,u,i,-91.2*,u,-46.3%
CC(=O)Nc1ccc(CN2CCN(CCc3ccccc3)C(CCO)C2)cc1 (centres undefined),-5.4%,i,-79.1*,-5.3%,-4.5%
Cc1cc(C)c(O)c(-c2cc(C(=O)NCCc3ccc(S(N)(=O)=O)cc3)[nH]n2)c1,-22.9%,i,-50.9*,-12.6%,7.8%
NS(=O)(=O)c1ccc(NN=C2CCN(Cc3ccccc3)CC2)c([N+](=O)[O-])c1,-2.8%,i,18.4,-3.0%,5.3%
O/N=C/c1cn(-c2ccccc2)nc1-c1ccc2c(c1)OCCO2,2.5%,i,-88.4*,27.5%,-33.5%
O=C(CC(C(=O)O)n1ccnc1)c1ccc(Cl)cc1 (centres undefined),-12.8%,x,x,x,6.3%
Cc1cn([C@H]2C[C@H](F)[C@@H](CO)O2)c(=O)[nH]c1=O,x,i,x,-3.5%,x
CC(C)N(CCCNC(=O)Nc1ccc(C(C)(C)C)cc1)C[C@H]1O[C@@H](n2cc(Br)c3c(N)ncnc32)[C@H](O)[C@H]1O,x,x,x,21.7µM*,x
CN(C)CCNc1nc2sc3c(c2c(=O)n1CCc1ccccc1)CCCCC3,u,x,-74.9*,x,-130.5%
CCCCCCc1cc2cc(S(=O)(=O)c3ccc(F)c(Cl)c3)c(=O)oc2cc1O,-47.0%,x,-51.2*,u,-46.7%
COc1cccc(-c2sc3ccccc3c2-c2ccc(OCCN(C)C)cc2)c1,u,x,u,22.4µM*,11.2µM*
Cn1nnnc1SCCCNCc1ccccc1OCc1ccc(Cl)cc1,u,x,x,x,-28.4%
Fc1ccccc1NC(=S)NCCc1cccc(Cl)c1,0.0%,i,-88.2*,15.9%,-32.3%
CC(C)C[C@H](NC(=O)c1[nH]cnc1C(=O)N[C@@H](Cc1ccccc1)C(=O)OC(C)(C)C)C(=O)OC(C)(C)C,11.2µM*,x,-50.4*,u,-31.3%
O=C(Nc1ccc(N2CCN(C(=O)c3ccco3)CC2)c(Cl)c1)c1c(F)c(F)c(F)c(F)c1F,u,u,-90.3*,28.2µM*,-20.0%
CC(C)(C)n1ncc2c(=O)n(Cc3cccc(C(F)(F)F)c3)cnc21,u,x,x,x,-20.0%
CN1CCN(C(=O)Cn2c(-c3cccs3)cc3ccccc32)CC1,-27.5%,i,x,-3.6%,-4.0%
O=C(OCc1ccccc1F)c1ccc(-c2nnn(Cc3ccccc3)n2)cc1,-0.1%,i,x,2.3%,-18.9%
CC(=O)c1ccc(N2C(=O)N(Cc3cccc(C(F)(F)F)c3)c3ccccc3S2(=O)=O)cc1,u,i,x,-2.5%,-9.0%
Cc1cc(/C=N/NC(=O)c2ccc(O)cc2)c(C)n1CC(C)C,7.3%,i,-53.1*,10.7%,-12.7%
O=C(Cn1c(=O)n(-c2ccc(F)cc2)c(=O)c2sc3ccccc3c21)NC1CCCCC1,u,u,x,-8.4%,-1.2%
Cc1cc(N)n2ncc(-c3ccc(F)cc3)c2n1,-7.5%,i,-6.2,64.4%,-28.0%
CCn1c(SCC(=O)N(Cc2ccccc2)C2CCS(=O)(=O)C2)nc2ccccc2c1=O (centres undefined),1.6%,i,-2.1,1.9%,2.0%
Clc1ccc(-c2csc(NNC3=NCCCCC3)n2)cc1,-29.6%,u,-77.2*,-27.0%,-15.7%

# Screening data deposited in PubChem BioAssay by National Center for Advancing Translational Sciences (NCATS).
